Test results published in PubChem BioAssay (NCATS).
Results filed as inconclusive are left out. Entries that show only a call come without a potency. A number with no mark means an inactive call. Calls of active or inactive are those of the source. Calls come from the whole dose curve; as a rule, active = well fitted curve in the direction sought with a large enough effect; inconclusive = small, poorly fitted or top-dose-only effect, or another doubt; inactive = no such curve, though single readings can be large; an effect the other way counts as inactive or inconclusive.

Assays:
[1] = qHTS for Inhibitors of Plasmodium falciparum (GB4) proliferation (AID 504315); note: nearly all actives have a fitted effect of over 50% in size; note: potency is the fitted concentration of half-maximal effect
Outline: (§1)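 Parasite growth measured as SYBR Green DNA fluorescence (ex 485, em 535 nm) after overnight lysis following 72 h culture at 37 °C, 0.3% parasitemia, 2.5% hematocrit. Values normalized against DMSO and 0.29 uM artemisinin controls, with plate-stack correction.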

[2] = qHTS for Inhibitors of Plasmodium falciparum (7G8) proliferation (AID 504316); note: nearly all actives have a fitted effect of over 65% in size; note: potency is the fitted concentration of half-maximal effect
Outline: as §1

[3] = qHTS for Inhibitors of Plasmodium falciparum (HB3) proliferation (AID 504318); note: nearly all actives have a fitted effect of over 60% in size; note: potency is the fitted concentration of half-maximal effect
Outline: as §1

[4] = qHTS for Inhibitors of Plasmodium falciparum (CP250) proliferation (AID 504320); note: potency is the fitted concentration of half-maximal effect
Outline: as §1

[5] = qHTS for Inhibitors of Plasmodium falciparum (DD2) proliferation (AID 504314);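 note: parasite DNA measured by SYBR Green fluorescence after red cell lysis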
Outline: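 Parasite proliferation measured as SYBR Green signal from Plasmodium DNA, mature erythrocytes lacking DNA. 72 h incubation, 37C; activity scaled between vehicle and 0.29 uM artemisinin, with correction from vehicle-only plates.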

Row | SMILES | Potency [1] | Potency [2] | Potency [3] | Potency [4] | Potency [5]
1 | COC(=O)C1=C(C(=O)OC)[C@@H]2N(Cc3ccccc3)c3ccccc3[C@@]23C[C@@H](C(=O)OC)N(S(=O)(=O)c2ccc4c(c2)OCCN4C)C3=N1 | 1510 nM (active) | 1900 nM (active) | 1200 nM (active) | 1510 nM (active) | 
2 | COC(=O)C1=C(C(=O)OC)[C@@H]2N(Cc3ccccc3)c3ccccc3[C@@]23C[C@@H](C(=O)OC)N(S(=O)(=O)c2ccc(C)cc2)C3=N1 | 1690 nM (active) | 1690 nM (active) | 1510 nM (active) |  | 
3 | COC(=O)C1=C(C(=O)OC)[C@@H]2Nc3ccccc3[C@@]23C[C@@H](C(=O)OC)N(S(=O)(=O)c2ccc(C#N)cc2)C3=N1 |  |  |  | inactive | inactive
4 | COC(=O)C1=C(C(=O)OC)[C@@H]2N(C)c3ccc(OC)cc3[C@@]23C[C@@H](C(=O)OC)N(C(=O)CC(C)C)C3=N1 |  |  |  | inactive | inactive
5 | COC(=O)C1=C(C(=O)OC)[C@@H]2Nc3ccccc3[C@@]23C[C@@H](C(=O)OC)N(S(=O)(=O)c2ccc(OC)cc2)C3=N1 |  |  |  | inactive | inactive
6 | CC1COc2ccccc2C1=O (configuration not stated) | 1900 nM (active) | 1690 nM (active) | 1900 nM (active) |  | 
7 | CCOC(=O)CN1C(=O)N[C@@H](c2cccc(C(F)(F)F)c2)C(C(=O)OC)=C1C | inactive | inactive | inactive | inactive | 
8 | CCCCc1nc2c(c3c1C[C@H](C)OC3)CN(C(=O)NCCc1c[nH]c3ccccc13)CC2 | inactive | inactive | inactive | inactive | 
9 | COCOc1c2c(c(OCOC)c3c(OCOC)cccc13)C(=NNS(C)(=O)=O)C1=C2CCCC1 | inactive | 1690 nM (active) |  |  | 
10 | COC(=O)CCC(=O)OC1(C)C(=O)C2=CN(c3ccc(OC)cc3)C(c3ccc(OC)cc3)=CC2=C(Br)C1=O (configuration not stated) |  |  | inactive | inactive | inactive
11 | COC(=O)C1=C(C(=O)OC)[C@@H]2N(Cc3ccccc3)c3ccccc3[C@@]23C[C@@H](C(=O)OC)N(S(=O)(=O)c2ccc(C#N)cc2)C3=N1 | 2130 nM (active) | 1900 nM (active) | 1690 nM (active) |  | 
12 | C[C@H]1Cc2c(COc3ccccc3)nc3c(c2CO1)CN(S(=O)(=O)c1ccc(Cl)c2nonc12)CC3 | inactive |  |  | inactive | 
13 | COC(=O)[C@@H]1CC[C@H](C)[C@@H](c2ccc(C)cc2)N1C(=O)c1ccc(C=NO[C@@H](C)c2cc(-c3c(C)cc(C)cc3C)no2)cc1 | 1690 nM (active) | 1690 nM (active) |  | 1690 nM (active) | 
